Data published in PubChem BioAssay (NCATS).
Results filed as inconclusive are left out. Activity calls are given as the source filed them. Calls come from the whole dose curve; as a rule, active = well fitted cell-killing curve with a large enough effect; inconclusive = small, poorly fitted or top-dose-only effect, or effect the other way; inactive = flat fitted curve, though single readings scatter.

Experiments:
Assay in all cases: Primary qHTS to identify gynecologic anti-cancer compounds using libraries of approved drugs and bioactive compounds (AID 1345084); note: nearly all actives have a fitted effect of over 55% in size
Conditions in all cases: Gynecologic cancer cell panel viability, ATPlite luminescence, 48 h; series mostly up to 57.5 µM
JEG-3 = tested on: JEG-3
Procedure, shortened: (§1)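 Five-concentration response, 48 h; readout is ATP-driven luciferase luminescence.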

OV90 = tested on: OV90
Procedure, shortened: as §1

PA-1 = tested on: PA-1
Procedure, shortened: as §1

SKOV3 = tested on: SKOV3
Procedure, shortened: as §1

Tov-21-G = tested on: Tov-21-G
Procedure, shortened: as §1

Tov112D = tested on: Tov112D
Procedure, shortened: as §1
% is set by controls: 0 for no effect and ±100 for the full control effect.

C[C@@H]1O[C@@H](O[C@H]2[C@H](O)[C@@H](O)[C@H](OC[C@H]3O[C@@H](OC(=O)[C@]45CCC(C)(C)C[C@H]4C4=CCC6[C@@]7(C)CC[C@H](O[C@@H]8OC[C@H](O)[C@H](O[C@@H]9O[C@H](CO)[C@@H](O)[C@H](O)[C@H]9O)[C@H]8O)[C@@](C)(CO)C7CC[C@@]6(C)[C@]4(C)CC5)[C@H](O)[C@@H](O)[C@@H]3O)O[C@@H]2CO)[C@H](O)[C@H](O)[C@H]1O (stereo partly drawn)
inactive: activity change, negative = cytotoxicity (JEG-3) 16.9% [at 6.55 µM] | activity change, negative = cytotoxicity (OV90) 13.6% [at 6.55 µM] | activity change, negative = cytotoxicity (PA-1) 8.25% [at 6.55 µM] | activity change, negative = cytotoxicity (SKOV3) 11.5% [at 6.55 µM] | activity change, negative = cytotoxicity (Tov-21-G) 8.55% [at 6.55 µM] | activity change, negative = cytotoxicity (Tov112D) -0.716% [at 6.55 µM]

Nc1nc2c(ncn2[C@@H]2O[C@H](CO)[C@@H](O)[C@H]2O)c(=O)[nH]1
inactive: Potency (JEG-3) | Potency (OV90) | Potency (PA-1) | Potency (SKOV3) | Potency (Tov-21-G) | Potency (Tov112D)

CC(C)C(=O)OC[C@H]1O[C@H](O[C@H]2O[C@H](CO)[C@@H](O)[C@H](O)[C@H]2O)[C@H](O)[C@@H](O)[C@@H]1O
inactive: Potency (JEG-3) | Potency (OV90) | Potency (PA-1) | Potency (SKOV3) | Potency (Tov-21-G) | Potency (Tov112D)

O=C(Nc1ccccc1-c1cn2c(CN3CCNCC3)csc2n1)c1ccc2ccccc2n1
inactive: Potency (JEG-3) | Potency (OV90) | Potency (PA-1) | Potency (SKOV3) | Potency (Tov-21-G) | Potency (Tov112D)

CSc1ccc(C(=O)N[C@@H]2CCCC[C@@H]2NC(=O)CNC(=O)c2cc(C(F)(F)F)ccc2NC(=O)NC(C)C)cc1
inactive: Potency (JEG-3) | Potency (OV90) | Potency (PA-1) | Potency (SKOV3) | Potency (Tov-21-G) | Potency (Tov112D)

CC(C)/C=C1\NC(=O)C(C(C)C)n2c1nc1c(c2=O)C=CC=CO1 (stereo not drawn)
inactive: Potency (JEG-3) | Potency (OV90) | Potency (PA-1) | Potency (SKOV3) | Potency (Tov-21-G) | Potency (Tov112D)

C=C(CO[C@@H]1O[C@H](CO[C@@H]2OC[C@](O)(CO)[C@H]2O)[C@@H](O)[C@H](O)[C@H]1O)C1Cc2cc(C(C)=O)ccc2O1 (stereo partly drawn)
inactive: Potency (JEG-3) | Potency (OV90) | Potency (PA-1) | Potency (SKOV3) | Potency (Tov-21-G) | Potency (Tov112D)

CC/C=C\CC1C(=O)C=CC1(CCCCCCCC(=O)O)OC(C)=O (stereo not drawn)
inactive: Potency (JEG-3) | Potency (OV90) | Potency (PA-1) | Potency (SKOV3) | Potency (Tov-21-G) | Potency (Tov112D)

Cc1cc(C)nc(NS(=O)(=O)c2ccc(NC(=S)NC(=O)COc3ccc(Br)cc3Cl)cc2)n1
inactive: Potency (JEG-3) | Potency (OV90) | Potency (PA-1) | Potency (SKOV3) | Potency (Tov-21-G) | Potency (Tov112D)

CC(C)(F)C[C@@H](N[C@@H](c1ccc(-c2ccc(S(C)(=O)=O)cc2)cc1)C(F)(F)F)C(=O)NC1(C#N)CC1
inactive: Potency (JEG-3) | Potency (OV90) | Potency (PA-1) | Potency (SKOV3) | Potency (Tov-21-G) | Potency (Tov112D)

CNC12CC3C[C@@](C)(C1)C[C@](C)(C3)C2
inactive: Potency (JEG-3) | Potency (OV90) | Potency (PA-1) | Potency (SKOV3) | Potency (Tov-21-G) | Potency (Tov112D)

C=CC(C)(O)CC[C@H]1C(=C)CCC2[C@](C)(C(=O)O)CCC[C@@]21C (stereo partly drawn)
inactive: Potency (JEG-3) | Potency (OV90) | Potency (PA-1) | Potency (SKOV3) | Potency (Tov-21-G) | Potency (Tov112D)

Cn1ncnc1COc1nn2c(-c3cc(F)ccc3F)nnc2cc1C(C)(C)C
inactive: Potency (JEG-3) | Potency (OV90) | Potency (PA-1) | Potency (SKOV3) | Potency (Tov-21-G) | Potency (Tov112D)

Cc1c2cc(c(C(=O)O)c1C)OC1OC(C(O)C(O)C1O)C(O)C(O)C1OC(O2)C(O)C(O)C1O (stereo not drawn)
inactive: Potency (JEG-3) | Potency (OV90) | Potency (PA-1) | Potency (SKOV3) | Potency (Tov-21-G) | Potency (Tov112D)

c1cc(OCCCN2CCCCC2)ccc1CN1CCCCC1
inactive: Potency (JEG-3) | Potency (OV90) | Potency (PA-1) | Potency (SKOV3) | Potency (Tov-21-G) | Potency (Tov112D)

CC1(C)CC[C@]2(C(=O)O[C@@H]3O[C@H](CO)[C@@H](O)[C@H](O)[C@H]3O)CC[C@]3(C)C(=CCC4[C@@]5(C)C[C@@H](O)[C@H](O)[C@@](C)(CO)C5CC[C@]43C)C2[C@@H]1O (stereo partly drawn)
inactive: Potency (JEG-3) | Potency (OV90) | Potency (PA-1) | Potency (SKOV3) | Potency (Tov-21-G) | Potency (Tov112D)

CC1OC(OC2C(C)OC(OC3C(O)C(CO)OC(O[C@H]4CC[C@@]5(C)C(CC[C@]6(C)C5CC=C5C7[C@@H](C)[C@H](C)CC[C@]7(C(=O)O)CC[C@]56C(=O)O)C4(C)C)C3O)C(O)C2O)C(O)C(O)C1O (stereo partly drawn)
inactive: activity change, negative = cytotoxicity (JEG-3) -5.03% [at 11.6 µM] | activity change, negative = cytotoxicity (OV90) 0.765% [at 11.6 µM] | activity change, negative = cytotoxicity (PA-1) -0.273% [at 11.6 µM] | activity change, negative = cytotoxicity (SKOV3) -6.75% [at 11.6 µM] | activity change, negative = cytotoxicity (Tov-21-G) -0.483% [at 11.6 µM] | activity change, negative = cytotoxicity (Tov112D) 2.5% [at 11.6 µM]

C[C@@H]1O[C@@H](O[C@H]2[C@@H](OC(=O)[C@]34CCC(C)(C)CC3C3=CCC5[C@@]6(C)C[C@H](O)[C@H](O[C@@H]7O[C@H](C(=O)O)[C@@H](O)[C@H](O)[C@H]7O)[C@@](C)(C(=O)O)C6CC[C@@]5(C)[C@]3(C)CC4)OC[C@H](O)[C@@H]2O)[C@H](O)[C@H](O)[C@H]1O[C@@H]1OC[C@@H](O)[C@H](O)[C@H]1O (stereo partly drawn)
inactive: activity change, negative = cytotoxicity (JEG-3) 3.02% [at 11.6 µM] | activity change, negative = cytotoxicity (OV90) 7.22% [at 11.6 µM] | activity change, negative = cytotoxicity (PA-1) -35% [at 11.6 µM] | activity change, negative = cytotoxicity (SKOV3) 13.5% [at 11.6 µM] | activity change, negative = cytotoxicity (Tov-21-G) -4.55% [at 11.6 µM] | activity change, negative = cytotoxicity (Tov112D) -6.05% [at 11.6 µM]
